Test results: PubChem BioAssay (NCI)
The panel holds about 83,000 compounds, 20% with a hit somewhere; the sample as a whole holds those more often.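 The test compound was applied at a single concentration to cells in 96-well plates for 48 hours, and percent growth was recorded.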 A number with no mark means an inactive call. Activity calls are given as the source filed them. Rule for the calls: active = growth percent below 10; inactive = the rest.

What was measured:
Experiment in all cases: NCI-60 one-dose screen, 48 h (100 = growth as untreated, 0 = no growth, -100 = all killed)
HCT-15 colon = conditions: 10 µM unless noted
HT29 colon = conditions: 10 µM unless noted
SNB-75 CNS = conditions: 10 µM unless noted
SNB-19 CNS = conditions: 10 µM unless noted
U251 CNS = conditions: 10 µM unless noted
PC-3 prostate = conditions: 10 µM unless noted
LOX IMVI melanoma = conditions: 10 µM
SK-MEL-28 melanoma = conditions: 10 µM unless noted
SK-MEL-2 melanoma = conditions: 10 µM unless noted
EKVX NSCLC = conditions: 10 µM unless noted
SN12C renal = conditions: 10 µM unless noted
UO-31 renal = conditions: 10 µM unless noted
TK-10 renal = conditions: 10 µM unless noted
ACHN renal = conditions: 10 µM unless noted
CAKI-1 renal = conditions: 10 µM unless noted
A498 renal = conditions: 10 µM unless noted
CCRF-CEM leukemia = conditions: 10 µM unless noted
MOLT-4 leukemia = conditions: 10 µM unless noted
UACC-62 melanoma = conditions: 10 µM unless noted
SK-MEL-5 melanoma = conditions: 10 µM unless noted

Row | SMILES | growth (HCT-15 colon) | growth (HT29 colon) | growth (SNB-75 CNS) | growth (SNB-19 CNS) | growth (U251 CNS) | growth (PC-3 prostate) | growth (LOX IMVI melanoma) | growth (SK-MEL-28 melanoma) | growth (SK-MEL-2 melanoma) | growth (EKVX NSCLC) | growth (SN12C renal) | growth (UO-31 renal) | growth (TK-10 renal) | growth (ACHN renal) | growth (CAKI-1 renal) | growth (A498 renal) | growth (CCRF-CEM leukemia) | growth (MOLT-4 leukemia) | growth (UACC-62 melanoma) | growth (SK-MEL-5 melanoma)
1 | O=C(Nc1cccc(Cl)c1)c1ccc(Cl)cc1Cl | 96.3% | 86.5% | 84.7% | 96.9% | 90.7% | 82.2% | 98.5% | 101% | 95.6% | 84.3% | 92.9% | 82.7% | 90.1% | 99.7% | 92.2% | 87.8% | 89.6% | 87.9% |  | 
2 | CCOc1ccc(C(=O)NCC(C)C)cc1 | 103% | 106% | 81.8% | 99.3% | 101% | 98.1% | 97.2% | 106% |  | 106% | 99.9% | 93.5% | 97.8% | 107% | 101% | 92.1% | 103% | 100% | 101% | 
3 | CC(C)N(CCCC#N)C(C)C | 96.7% | 86.6% | 85.2% | 90.7% | 92.4% | 86.7% | 97.7% | 95.3% | 121% |  | 94% | 86% | 104% | 98% | 95.1% | 79.4% | 86.9% | 112% | 95.2% | 
4 | C[n+]1c(/C=C\C=C\N2CCCCC2)sc2ccccc21 | 57.7% | 1.33% (active) | 14.4% | 15.4% | 14.5% | 2.78% (active) | 14.1% | 39.4% | -51.1% (active) | 5.77% (active) | 7.71% (active) | 52.1% | 22% | 66.2% |  | 43.5% | 8.73% (active) | -9.41% (active) | 3.09% (active) | 
5 | CC(=O)NNC(=S)/N=C\C(C(=O)c1ccccc1)=C(/O)c1ccccc1 | 98.7% | 93.8% | 86.3% | 105% | 99.5% | 93% | 94% | 106% | 110% |  | 107% | 79.8% | 130% | 99.5% | 98.3% | 105% | 102% | 93% | 101% | 
6 | OCCOc1ccc(-c2cc(-c3ccccn3)nc(-c3ccccn3)c2)cc1 | 19.1% | 4.07% (active) | 24.1% | 20.6% | 4.7% (active) | 20.1% | -29.6% (active) |  | 37.6% | 18.5% | 11.7% | -14.5% (active) | 28% | 3.04% (active) | 3.07% (active) |  | 3.02% (active) | -6.16% (active) | -44.8% (active) | 
7 | Nc1ccn(C2OC(CO)C(O)C2F)c(=O)n1 (stereo unspecified) | 95.8% | 79% | 79.5% | 90.5% | 78.6% |  | 79.6% | 60.5% | 90.1% |  | 78.8% | 76.8% | 92.5% | 62.1% | 69.8% | 88.5% | 19.1% | -15.5% (active) | 77.7% | 92.5%
8 | COc1ccc(C2CC(c3ccccc3)=Nc3ccccc3S2)cc1 (stereo unspecified) | 98.3% | 92.8% | 80.7% | 93.8% |  | 82.7% |  | 98.4% | 85.6% |  | 103% | 57.5% | 113% | 103% | 84% |  | 85.2% | 77.6% | 97.9% | 94.2%
9 | Clc1cccc(Cl)c1C1CSc2ccccc2N=C1c1ccccc1 (stereo unspecified) | 54.7% | 26.8% | 64.9% | 97.4% |  | 55% |  | 90.4% | 90.2% |  | 75.5% | 55.3% | 117% | 76.8% |  | 124% | -12.9% (active) | 20.1% | 68.9% | 86.8%
10 | CNc1ccccc1C(=O)N/N=C/C=C/c1ccccc1 | 33.8% | 3.82% (active) | -15.6% (active) | 53.9% |  | 18.7% | 14.7% | 39.3% | 3.74% (active) |  | 48.7% | 43.8% | 31.1% | 58.2% | 12.7% | -8.31% (active) | 12% | 18.5% | 49.3% | 18.2%
11 | O=C1C=Cc2ccccc2/C1=C/c1[nH]c(=O)[nH]c1O | 59.7% | 37.7% | 31.9% | 34.1% | 29.3% | 27.4% | 48.8% | 30.6% | 22.9% | 69.6% | 60.6% |  | 65.2% | 55.3% | 68.7% | 32.7% | 24.3% | 43% | 24% | 
12 | CCCCNC(=O)c1ccc(OCC)cc1 | 105% | 107% | 102% | 105% | 99.1% | 90.9% | 95.2% | 101% |  |  | 103% | 101% | 105% | 109% | 100% | 94.2% | 94.9% | 105% | 98.2% | 
13 | NC(=O)c1cc2c3ccccc3ccn2c1-c1ccccc1 | 4.13% (active) | 7.35% (active) | 59.9% |  | 16.1% | 37.3% |  | 105% | -7.59% (active) | 14.5% | 28.5% | 32.2% | 47.7% | 23.6% | -9.87% (active) | 34.4% | 2.84% (active) |  | 31.7% | -34.2% (active)
14 | OCCNc1ccccc1 | 105% | 104% | 91.3% | 116% | 97.6% | 95.7% | 94.3% | 107% | 103% | 111% | 108% |  | 101% | 108% | 96.7% | 99.1% | 105% | 101% | 109% | 
15 | N#CC1(O)CCCCC1 | 99.6% | 104% | 49.2% | 108% | 94.7% | 95.2% |  | 109% |  |  | 110% | 85.6% | 102% | 106% | 92.5% |  |  | 102% | 106% | 
16 | Cc1onc(-c2ccccc2Cl)c1C(=O)Cl | 98.2% | 106% | 78.1% | 99.2% | 96.8% | 90.7% | 95.1% | 92.6% | 113% |  | 95.7% | 91.2% | 110% | 96.2% | 93.5% | 95.9% | 90.9% | 114% | 99% | 
17 | Cc1ccc(NC(=S)N2CCOCC2)cc1C | 86.2% | 114% | 106% | 94.5% |  | 104% | 82.3% | 111% | 100% |  | 99.4% | 66.3% | 103% | 99.2% | 101% | 105% | 109% | 100% | 94% | 96.5%
18 | CCCNS(=O)(=O)c1ccc(Cl)cc1 | 99.6% | 101% | 93.4% | 104% | 99.3% | 92.9% | 101% | 108% | 106% | 91.6% | 103% | 89.9% | 106% | 102% | 93.8% | 98.9% | 100% | 113% |  | 
19 | NC(=O)NCCO | 109% | 100% | 105% | 104% | 92.5% | 94.5% | 97.7% | 113% | 108% |  | 101% | 94.1% | 96.5% | 107% | 95.2% | 77.1% | 85% | 96.3% | 95.5% | 
